Luciferase inh = inhibitors of firefly (Photinus pyralis) luciferase. P08659. purified P. pyralis luciferase, luminescence, biochemical. Potency, µM (top dose mostly 115 µM), most hits filed as inhibitors. hit rate 2.5% among 76,000; note: nearly all actives have a fitted effect of over 65% in size
Target sequence (P08659 whole entry, looked up): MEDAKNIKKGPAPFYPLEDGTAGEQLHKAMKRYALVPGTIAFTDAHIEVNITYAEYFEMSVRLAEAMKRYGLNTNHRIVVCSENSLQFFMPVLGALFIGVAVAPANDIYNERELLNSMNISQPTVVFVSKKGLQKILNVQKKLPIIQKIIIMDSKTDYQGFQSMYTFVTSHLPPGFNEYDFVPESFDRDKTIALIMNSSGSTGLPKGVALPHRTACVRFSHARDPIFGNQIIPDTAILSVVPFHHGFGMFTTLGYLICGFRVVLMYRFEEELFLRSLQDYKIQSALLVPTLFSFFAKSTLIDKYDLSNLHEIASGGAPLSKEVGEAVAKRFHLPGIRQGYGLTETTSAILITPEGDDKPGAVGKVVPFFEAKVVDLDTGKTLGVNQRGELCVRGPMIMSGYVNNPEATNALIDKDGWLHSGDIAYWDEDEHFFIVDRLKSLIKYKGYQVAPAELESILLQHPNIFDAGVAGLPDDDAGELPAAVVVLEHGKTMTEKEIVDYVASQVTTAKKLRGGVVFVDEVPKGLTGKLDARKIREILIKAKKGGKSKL
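Purified 10nM P. pyralis luciferase with 10uM D-luciferin and 10uM ATP in 50mM Tris acetate pH 7.5, 10mM Mg acetate, 0.01% Tween-20, 0.05% BSA. qHTS titration; luminescence read by CCD imager.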
HEK cytotox = cytotoxic compounds in HEK 293 cells; HEK 293 viability, ATP luminescence (CellTiter-Glo), 48-72 h; Potency, µM (series often up to 115 µM), hits mostly inhibitors; hit rate 6.6% among 94,000; note: nearly all actives have a fitted effect of over 60% in size
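Read-out: CellTiter-Glo ATP luminescence. Cells: HEK 293, 250 cells/well. Exposure: 48 or 72 hr, 37 degree Celsius.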
NIH3T3 tox = kills NIH 3T3 cells; NIH 3T3 viability, CellTiter-Glo ATP luminescence, 48-72 h; Potency, µM (top dose mostly 96.7 µM), hits mostly inhibitors; hit rate 4.3% among 94,000; AID 1345082; note: nearly all actives have a fitted effect of over 55% in size
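Luminescent ATP readout (CellTiter-Glo, 10 min RT) after 48 or 72 hr compound exposure of NIH 3T3 cells seeded at 400 cells/well in 1536-well format; quantitative HTS.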
NPR1 antag = blocks ANP-stimulated signaling of human Npr1 receptor | Potency, µM (highest dose often 46.3 µM), actives largely listed as inhibitors | HEK293 hNpr1 GloSensor cGMP, ANP-stimulated luminescence | hit rate 1.6% among 76,000 | P16066 | AID 1347048; calls by dose curve; note: nearly all actives have a fitted effect of over 60% in size
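HEK293 cells stably expressing human Npr1 and cGMP GloSensor pGS-40F, loaded 2 h with 2% GloSensor reagent, given compound 30 min at room temperature. Luminescence read before and 20 min after 0.1 nM hNppA.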
GPT2 inhibitor = blocks human glutamate pyruvate transaminase 2; Q8TD30; Recombinant GPT2, coupled pyruvate oxidase/HRP Amplex Red fluorescence; Potency, µM (doses to about 57.7 µM), actives largely listed as inhibitors; hit rate 0.25% among 100,000; note: nearly all actives have a fitted effect of over 60% in size
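Inhibition is scored from Amplex Red fluorescence generated when pyruvate oxidase and HRP act on pyruvate released by GPT2. Reactions contain 10ng/uL enzyme, 250uM a-KG and 2mM L-alanine and run 30 min at room temperature.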
Large screens that a line does not name were inactive; ! = not confirmed by another sample. Sampled rows, rich in hits. Any-hit rate of the full collection: about 10%. Unless noted, calls come from the whole dose curve; as a rule, active = well fitted curve in the direction sought with a large enough effect; inconclusive = small, poorly fitted or top-dose-only effect, or another doubt; inactive = no such curve, though single readings can be large; an effect the other way counts as inactive or inconclusive.

CN(C)C(=O)N1CCN(c2nccc(Nc3ccccc3F)n2)CC1	none (no result: Luciferase inh, NPR1 antag)
CC1CCN(c2ncnc3c2CN(c2ccccc2)C(=O)N(C)C3)C1 (stereo not given)	none
CC(C)(C)c1cc(CC2(NCc3ccc(OC(F)(F)F)cc3)COC2)no1	HEK cytotox inconclusive, NIH3T3 tox 112µM, GPT2 inhibitor inconclusive
CCN1CCC(NCc2cccnc2N2CCN(c3ccccn3)CC2)CC1	none
Cc1nn(Cc2ccccc2)c(C)c1[C@@H]1C=C[C@@H](NC(=O)c2cccs2)C1	HEK cytotox inconclusive, NIH3T3 tox inconclusive
CC(=O)O[C@@H]1[C@H](O)[C@@H](O[C@@H]2O[C@@H](C)[C@H](O[C@@H]3OC[C@@H](O)[C@H](O[C@@H]4OC[C@@H](O)[C@H](O)[C@H]4O)[C@H]3O)[C@@H](O[C@@H]3O[C@H](CO)[C@@H](O)[C@H](O)[C@H]3O)[C@H]2O)[C@H](OC(=O)[C@]23CCC(C)(C)C[C@H]2C2=CCC4[C@@]5(C)CC[C@H](O[C@@H]6O[C@H](C(=O)O)[C@@H](O)[C@H](O[C@@H]7OC[C@@H](O)[C@H](O)[C@H]7O)[C@H]6O[C@@H]6O[C@H](CO)[C@H](O)[C@H](O)[C@H]6O)[C@@](C)(C=O)C5CC[C@@]4(C)[C@]2(C)CC3)O[C@@H]1C (stereo not given in full)	none (no result: Luciferase inh, HEK cytotox, NIH3T3 tox, NPR1 antag)
C[C@@H]1O[C@@H](O[C@H]2[C@H](Oc3cc(O)c(C(=O)CCc4ccc(O)cc4)c(O)c3)O[C@H](CO)[C@@H](O)[C@@H]2O)[C@H](O)[C@H](O)[C@H]1O	GPT2 inhibitor 7.1µM (no result: Luciferase inh, HEK cytotox, NIH3T3 tox, NPR1 antag)
O=C(c1ccccc1F)N1CCC2(CC1)CC(N(Cc1ccc(F)cc1)C1CC1)CCO2 (stereo not given)	HEK cytotox inconclusive, NIH3T3 tox inconclusive
O=C(Nc1cccnc1)[C@@H]1C[C@H](c2ccc(F)cc2)N(Cc2ccccc2Cl)C1	HEK cytotox 40µM, NIH3T3 tox 45µM
CCOCCCNC(=O)C1CCCN1Cc1cccc(-c2cccc(OC)c2)c1 (stereo not given)	HEK cytotox 25.1µM, NIH3T3 tox 31.6µM (no result: Luciferase inh, NPR1 antag)
CC1(c2ccccc2)N(Cc2ccccc2F)C(=O)OC12CCN(c1cccnc1)CC2 (stereo not given)	HEK cytotox 89µM, NIH3T3 tox 89µM
CCCN(CC1CCOC1)C(=O)NCC(C)C (stereo not given)	none
CC(C)Cc1cc(C(=O)NCc2nc(Cc3cccs3)no2)on1	none
COc1ccc(F)cc1-c1ccc(CN2CCC(NC(=O)c3cccnc3)C2)cc1 (stereo not given)	HEK cytotox 50.1µM, NIH3T3 tox inconclusive (no result: Luciferase inh, NPR1 antag, GPT2 inhibitor)
O=C(Cn1ccn2nc(-c3ccc(F)cc3)c(CO)c2c1=O)Nc1cccc(Br)c1	HEK cytotox 45µM, NIH3T3 tox inconclusive
CCOC(=O)c1ccc(NC(=O)C2CC(=O)N(c3n[nH]c4ccccc34)C2)cc1 (stereo not given)	HEK cytotox inconclusive, NIH3T3 tox inconclusive
Cc1nn(C(=O)CCC(=O)N2CCC(Cc3nncn3-c3ccccc3)CC2)c2ccccc12	none
CSc1ccc(NC(=O)c2ccc3c(c2)N(C)C2CCCCCN2C3=O)cc1 (stereo not given)	Luciferase inh inconclusive, HEK cytotox inconclusive, NIH3T3 tox inconclusive, NPR1 antag inconclusive
COCCNC(=O)c1ccc2c(c1)C1(CCN(CC3CC3)C1)CN2Cc1ccccc1 (stereo not given)	HEK cytotox inconclusive, NIH3T3 tox inconclusive
Cc1ncsc1C(=O)N1CC(CNC(=O)Cc2ccccc2)C2(C1)CN(c1ccccc1)C2 (stereo not given)	NIH3T3 tox inconclusive
Cc1cc(CNC(=O)c2cc(-c3ccccc3F)cc3c2OCCN3C)no1	HEK cytotox inconclusive, NIH3T3 tox inconclusive
CCN(Cc1ccncc1)C(=O)c1ccc(C2CCNC2)cc1 (stereo not given)	none
Cc1ccc(NC(=O)N2CCC(N3CC4CC(C3)[C@H]3CCCC(=O)N3C4)CC2)cc1 (stereo not given in full)	none
Cc1noc(-c2ccc(OC3CN(C(=O)NC4CCCCC4)C3)cc2)n1	HEK cytotox 39.8µM, NIH3T3 tox inconclusive, NPR1 antag inconclusive
O=C(NC[C@H]1Cn2c(-c3ccc4c(c3)OCO4)cnc2CO1)Nc1ccccc1	Luciferase inh inconclusive, HEK cytotox inconclusive, NIH3T3 tox inconclusive
COC1CN(C)C(=O)CN(S(=O)(=O)c2cccs2)C1 (stereo not given)	NIH3T3 tox inconclusive (no result: Luciferase inh, NPR1 antag, GPT2 inhibitor)
Cc1cc(=O)n(CC(=O)Nc2ccccc2)c(N2CCc3ccccc3C2)n1	HEK cytotox 32µM, NIH3T3 tox inconclusive
CC1OC(O[C@H]2CC[C@@]3(C)C(CC[C@]4(C)C3CC=C3C5CC(C)(C)CC[C@]5(C(=O)OC5OC(CO)C(OC6OC(COC7OCC(O)C(O)C7O)C(O)C(O)C6O)C(O)C5O)CC[C@]34C)C2(C)C)C(O)C(O)C1OC1OCC(OC2OCC(O)C(O)C2O)C(O)C1O (stereo not given in full)	none (no result: Luciferase inh, HEK cytotox, NIH3T3 tox, NPR1 antag)
O=C(NCCc1ccccc1)c1c[nH]c2ncccc12	Luciferase inh 20µM
CCc1ccc(C(=O)Nc2cccc(-c3nnc4n3CCCC4)c2)cc1	Luciferase inh 22µM, HEK cytotox inconclusive, NIH3T3 tox inconclusive, NPR1 antag inconclusive
O=C(c1ccsc1)N1CCC2(CC1)NC(=O)N(Cc1ccccc1)C2=O	NIH3T3 tox inconclusive
CC1(c2ccccc2)N(Cc2ccc(O)cc2)C(=O)OC12CCN(Cc1c[nH]c3ccccc13)CC2 (stereo not given)	HEK cytotox inconclusive, NIH3T3 tox 10µM, NPR1 antag inconclusive
CC(C)c1cccc(NC(=O)c2ccc(CN3C(=O)NC4(CCOCC4)C3=O)cc2)c1	Luciferase inh 39.8µM, HEK cytotox inconclusive, NPR1 antag 11.2µM
N#Cc1cccc(CN2CCCC(c3nc4ccc(F)cc4c(=O)[nH]3)C2)c1 (stereo not given)	HEK cytotox 45µM!, NIH3T3 tox inconclusive
CN1CCN(c2ccc(-c3cn(C)c(=O)n4cc(CNc5ccccc5)nc34)cn2)CC1	HEK cytotox 71µM, NIH3T3 tox 50µM
O=C(Nc1ncc(-c2cccc(F)c2)c2c1OCC2)c1ccc(Cl)cc1	HEK cytotox 100µM, NIH3T3 tox inconclusive
CC(=O)c1ccc(NC(=O)N[C@H]2CO[C@H]3[C@@H]2OC[C@@H]3Nc2nccc(-c3cccs3)n2)cc1	none
CCN(Cc1ccc(C)o1)C(=O)c1ccc2nc(-c3ccc(F)cc3)cn2c1	Luciferase inh 40µM, HEK cytotox inconclusive, NIH3T3 tox inconclusive, GPT2 inhibitor inconclusive
O=C(c1ccccc1Cl)N1CCN(c2nccc(Nc3ccccc3Cl)n2)CC1	HEK cytotox 45µM, NIH3T3 tox inconclusive (no result: Luciferase inh, NPR1 antag)
CCCCOc1ccc(C(=O)N2CCC(c3n[nH]c(=O)n3-c3ccccc3)CC2)cc1	HEK cytotox inconclusive, NIH3T3 tox inconclusive
O=C(NCc1ccccc1)c1noc(-c2ccc3c(c2)OCO3)n1	Luciferase inh 39.8µM, HEK cytotox inconclusive, NIH3T3 tox inconclusive
CS(=O)(=O)N1CCC(C2CCN(C(=O)C3CCOCC3)C2)CC1 (stereo not given)	none
O=C(C1CCCCC1)N1CCC(C2CCN(Cc3cccc(F)c3F)CC2)C1 (stereo not given)	HEK cytotox 79µM, NIH3T3 tox inconclusive
O=C(COc1ccccc1)N1CCN(C(=O)c2nnn3c2COC(c2ccccc2)C3)CC1 (stereo not given)	HEK cytotox inconclusive, NIH3T3 tox inconclusive
COc1cc2ncnc(Nc3ccc(F)c(Cl)c3)c2cc1NC(=O)/C=C/CN1CCCCC1	none (no result: Luciferase inh, HEK cytotox, NIH3T3 tox, NPR1 antag)
CC(C)N1C(=O)C2(CCCC2)C1C(=O)NC1CCCCC1 (stereo not given)	none
O=C1CC(C(=O)N2CCc3nc(-c4ccccc4)[nH]c3C2)C2(CCCCC2)O1 (stereo not given)	GPT2 inhibitor inconclusive
COc1cccc(NC(=O)CN2C(=O)NC3(CCC(C)CC3)C2=O)c1 (stereo not given)	HEK cytotox inconclusive, NIH3T3 tox inconclusive
CC(Oc1ccccc1)C(=O)N1CC(Oc2ccccc2-c2nc(-c3ccccc3)no2)C1 (stereo not given)	HEK cytotox 45µM, NIH3T3 tox 35µM (no result: Luciferase inh, NPR1 antag)
O=C(Cc1cccc(Cl)c1)N1CCC2(C1)C(=O)N(CCc1ccccc1)c1ccccc12 (stereo not given)	HEK cytotox 32µM, NIH3T3 tox 45µM!
CC(=O)Nc1ccc(CN2CCC3(C2)C(=O)N(C)c2ccccc23)cc1 (stereo not given)	none
COCC1CN(C(=O)c2ccc(Cc3c(C)noc3C)o2)CC12CCNCC2 (stereo not given)	none
Cn1cc(CN2C[C@@H](F)[C@@H](OCc3nc4ccc(C#N)cc4[nH]3)C2)c2ccccc21	HEK cytotox 89µM, NIH3T3 tox 89µM, NPR1 antag inconclusive
